Consider 40 molecules from PubChem BioAssay (NCI).

“And” between values parts separate entries of the source, which are not always exact repeats. Identical values can stand only once. The panel holds about 83,000 compounds, 20% with a hit somewhere; the sample as a whole holds those more often.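 Treatment: one concentration, 48 hours, 96-well format. Scoring: percent growth, with anything below 10 considered active.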 Values without a mark were called inactive. The source made the active and inactive calls.

For the test, the system named is MDA-MB-468 breast. Put plainly: NCI-60 one-dose screen, 48 h (100 = growth as untreated, 0 = no growth, -100 = all killed). Particulars: 10 µM unless noted.
`c1cnc2[nH]cc(-c3csc(-c4cn(CCCN5CCOCC5)c5ccccc45)n3)c2c1`: the growth was 26.2%.

For `COc1ccc(-c2noc(C(=O)O)c2-c2cc(OC)c(OC)c(OC)c2)cc1`, the growth is 24.7%.

Consider `Cc1sc2nc(NCCc3cccs3)[nH]c(=O)c2c1C`, for which the growth was 82.4%.

Regarding `CN(C[C@H]1Cc2c(cccc2N2CCN(Cc3ccccn3)CC2)CN1)[C@H]1CCCc2cccnc21`, the growth is 63.4%.

Turning to `CC(C)Cc1nc(Nc2ccccc2)[nH]c(=O)c1C#N`, the growth is 14.5%.

With `O=[N+]([O-])c1cc2c(cc1Br)C1C(C3C2C(Cl)(Cl)C(Cl)=C(Cl)C3(Cl)Cl)C(Cl)(Cl)C(Cl)=C(Cl)C1(Cl)Cl` (stereo not given), the growth is 95.7%.

Regarding `CCCCCCCCCCCC[n+]1ccc(CCCCCCCCC)cc1`, the growth is -53.8% (active).

As to `CCOC(=O)CCN(CC(C)C)C(=S)Nc1ccccc1`, the growth is 104%.

On to `O=C1NN(C(=O)c2ccc(Cl)cc2)C(c2ccccc2)=N/C1=C\c1cn(-c2ccccc2)nc1-c1ccccc1`, for which the growth is 81.9%.

In the case of `O=C(OCc1ccc2c(Cl)cc(Cl)c(O)c2n1)N1CCNCC1`, the growth was 33.6%.

In the case of `Cc1ccc2nc(NC(=O)CSC(=S)N3CCN(C)CC3)sc2c1`, the growth is 116%.

Take `O=C(/C=C/c1ccc(Cl)c(Cl)c1)Nc1ncc(Cc2ccc(Cl)c(Cl)c2)s1`: the growth was 68.5%.

For the molecule `COc1ccc(N2CCN(c3ccc(NC4=C(Cl)C(=O)c5ncccc5C4=O)cc3)CC2)cc1`, the growth was -53.9% (active).

As to `CN(C)c1nc(-c2cccs2)n2nc(-c3ccc(Cl)cc3)cc2n1`, the growth is 33.6%.

Consider `O=C(O)/C=C/C=C/c1ccccc1`, for which the growth is 93.6% and 112%.

Take `O=C(N/N=C/c1ccc(Oc2ccccc2)cc1)c1cnn2c1NC(c1ccccc1)C2` (stereo not given): the growth is 30.2%.

Take `Nc1ncccc1O`: the growth is 74%.

In the case of `Cc1nc2nc(N)nc(N)c2nc1C`, the growth was 97.6%.

In the case of `Cc1ccc(-c2nc(C#N)c(S(=O)(=O)n3nc(C)cc3N)o2)cc1`, the growth was 57.7%.

Consider `O=c1cc(CSc2nnc(-c3ccc(F)cc3)o2)c2ccc3ccccc3c2o1`, for which the growth is 101%.

With `Cc1nn(-c2ccccc2)c2nc3nc4c(c(N)c3c(-c3ccc(Cl)cc3)c12)CCCC4`, the growth was 104%.

Turning to `O=C(O)CN1C(=O)C=CC1=O`, the growth was 104%.

With `CC(C)(C)c1ccc(S(=O)(=O)O)s1`, the growth is 109%.

As for `O=S(=O)(O)CC(O)CN1CCN(CCO)CC1` (stereo not given), the growth is 105%.

Take `COc1cc(/C=C/C(=O)/C=C/c2cc(OC)c3c(c2OC)OCO3)c(OC)c2c1OCO2`: the growth was 23.1%.

In the case of `COc1ccc(/C=C/C(=O)c2cc3c(N)c(C(=O)Nc4cccc(Cl)c4C)sc3nc2C)cc1`, the growth was 17.1%.

With `CCOC(=O)c1nn(-c2ccc(C)cc2)c(=O)c2c(N)c(C#N)c(-c3ccc(OC)cc3)cc12`, the growth is 102%.

Regarding `CC(=O)N[C@@H](CCC(N)=O)C(=O)O`, the growth was 108%.

Consider `O=C/C=C/c1ccc([N+](=O)[O-])cc1`, for which the growth is 108%.

For `COc1cc(/C=C/c2cc(/C=C/c3ccc(O)c(OC)c3)n(-c3ccccc3)c(=O)n2)ccc1O`, the growth was 63%.

Consider `CC[C@H](C)[C@H](NC(=O)[C@H](CCCNC(=N)N)NC(=O)[C@H](Cc1c[nH]c2ccccc12)NC(=O)[C@@H](NC(=O)[C@H](CCCCN)NC(=O)[C@H](CCCCN)NC(=O)[C@@H](NC(=O)[C@@H](NC(=O)[C@@H](NC(=O)[C@H](CCCCN)NC(=O)[C@H](Cc1ccccc1)NC(=O)[C@H](CCCCN)NC(=O)[C@H](CCCCN)NC(=O)[C@H](Cc1ccccc1)NC(=O)[C@@H](NC(=O)[C@@H](N)CCCCN)[C@@H](C)CC)[C@@H](C)O)[C@@H](C)CC)[C@@H](C)CC)C(C)C)C(=O)N[C@@H](Cc1ccccc1)C(=O)NCC(=O)N[C@@H](CCCNC(=N)N)C(=O)N[C@@H](Cc1ccccc1)C(N)=O`, for which the growth was 28.8%.

On to `O=C1/C(=C2/C=Nc3ccccc32)N(O)c2ccccc21`, for which the growth is 62.2%.

`Cc1ccccc1NC(=O)N/C(N)=N/c1nc(C)c(C)s1`: the growth was -7.08% (active).

In the case of `COc1cc(NCCCN)c2ncccc2c1`, the growth is 76%.

Turning to `CCS(=O)(=O)c1ncnc2nc[nH]c12`, the growth was 105%.

As to `O=C(Nc1ccc(Cl)cc1)c1cc(-c2ccc(F)cc2)c2sc(=O)[nH]c2n1`, the growth was -8.3% (active).

Turning to `CCC1(C(C)C)NC(=O)NC1=O` (stereo not given), the growth was 98.5%.

With `COc1cc(/C=C2\CCC/C(=C\c3ccc(OCC4CO4)c(OC)c3)C2=O)ccc1OCC1CO1` (stereo not given), the growth is 20.1%.

As to `COc1ccc(C(=O)c2ccccc2CN2C(=O)c3ccccc3C2=O)cc1`, the growth was 115%.

`COc1cccc(-c2nc3sccn3c2-c2ccnc(NCCNS(=O)(=O)c3ccc(C(F)(F)F)cc3)c2)c1`: the growth was 41.7%.
